In PubChem BioAssay (NCATS) one finds Potency and activity change, negative = inhibition data, which are given here for 25 compounds.

Structures are written as SMILES. Results filed as inconclusive are left out. The source holds several records for some structures; these can differ, active in one and inactive in another. Active and inactive are the calls of the source. Unless noted, calls follow the shape of the full dose curve.

Assay [1] is described as follows: Primary qHTS for Huh7 cytotoxicity: counterscreen for inhibitors of MERS-S pseudotyped particle cell entry (AID 1479147). The following applies: outcome: dose series up to 57.1 µM unless noted. (qHTS replaces the single test concentration by a dilution series.)
A short description of assay [2]: Primary qHTS for Vero E6 cytotoxicity: counterscreen for inhibitors of SARS-S pseudo-typed particle cell entry (AID 1479150). The following applies: outcome: dose series up to 57.1 µM unless noted.
Assay [3] is described as follows: Primary qHTS to identify inhibitors of SARS-CoV-2 cell entry (AID 1645846). Also: nearly all actives have a fitted effect of over 45% in size. Also: potency is read from the fitted curve at half-maximal effect. The note with it: SARS-CoV-2 pseudovirus cell entry assay, luminescence; activity change, negative = inhibition: at 57.1 µM (top of the series) unless noted. The method in brief:
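HEK293 cells stably expressing human ACE2, pre-treated 1 h with compound, then infected with MLV particles pseudotyped with Wuhan-Hu-1 spike (C-terminal 19-aa truncation). Luciferase luminescence after 48 h at 37 °C, normalised to spike PP and bald PP.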

Assay [4] can be described thus: Primary qHTS for inhibitors of MERS-S pseudo-typed particle cell entry (AID 1479149). Also: nearly all actives have a fitted effect of over 60% in size. Also: potency is read from the fitted curve at half-maximal effect. The note with it: outcome: dose series up to 57.1 µM unless noted.
The nature of assay [5]: Cytotoxicity counterscreen for inhibitors of SARS-CoV-2 cell entry (AID 1645845). Also: nearly all actives have a fitted effect of over 50% in size. The following applies: outcome: dose series up to 57.1 µM unless noted. The method in brief: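 ATP-content luminescence (ATPLite 1step, 15 min RT) read after 48 h compound exposure of Expi293F cells stably expressing human ACE2; normalized to cells-only wells and media-only wells.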
(In general: Counterscreens check selectivity or assay interference.)

Assay [6] in a line: Confirmatory qHTS for VERO E6 Cytotoxicity Assay: Counterscreen for SARS-CoV-2 CPE Assay (AID 1508605). Also: nearly all actives have a fitted effect of over 60% in size. Also: potency is read from the fitted curve at half-maximal effect.
The nature of assay [7]: qHTS Assay for Identifying Gametocytocidal Compounds (AID 743244; active = well fitted curve in the direction sought with a large enough effect; also: potency is read from the fitted curve at half-maximal effect). The following applies: P. falciparum 3D7 stage III-V gametocytes, alamarBlue, 72 h. The method in brief:
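3D7 gametocytes, stages III–V, 20,000/well; cpd 72 h, 37 °C/5% CO2; + alamarBlue 24 h; fluor. Ex 525/Em 598.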

The nature of assay [8]: Confirmatory qHTS to identify inhibitors of SARS-CoV-2 cell entry (AID 1645844). Also: potency is read from the fitted curve at half-maximal effect; nearly all actives have a fitted effect of over 45% in size. The gist of the method: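 Luminescence entry read-out after 48 h: spike-pseudotyped MLV particles (Wuhan-Hu-1, 19-aa C-terminal truncation) added to compound-pretreated (1 h) HEK293-ACE2 cells; Data were normalised to bald PP and spike PP wells.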
Assay [9] is described as follows: VSVG counterscreen qHTS to identify inhibitors of SARS-CoV-2 cell entry (AID 1645847). Also: potency is read from the fitted curve at half-maximal effect; nearly all actives have a fitted effect of over 65% in size. The gist of the method: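 HEK293-ACE2 cells (Expi293F, human ACE2) pretreated 1 h with compound, then infected with MLV-based VSV-G pseudotyped particles for 48 h at 37 C; luciferase luminescence normalized to VSV-G PP and bald PP wells.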
Assay [10] can be described thus: Confirmatory qHTS for activators (rescue) of SARS-CoV-2 Cytopathic Effect (CPE) (AID 1508606). Also: nearly all actives have a fitted effect of over 70% in size. Also: potency is read from the fitted curve at half-maximal effect.

As for `CCCCC(=O)O[C@H]1CC[C@H]2[C@@H]3CCc4cc(O)ccc4[C@H]3CC[C@]12C`, the Potency entry in [1] and in [2] was “inactive” throughout. In addition, in assay [3], the activity change, negative = inhibition was -64.3%.

Regarding `C/C(=C(\CCOC(=O)c1ccccc1)SS/C(CCOC(=O)c1ccccc1)=C(/C)N(C=O)Cc1cnc(C)nc1N)N(C=O)Cc1cnc(C)nc1N`, the Potency entry in [4] and in assay [5] was “inactive” each time.

As for `CCC(C)C(=O)OC12C(OC(C)=O)C(C)C3(O)C(C=C(CO)CC4(O)C(=O)C(C)=CC43)C1C2(C)C` (stereo not given), the Potency result in [6] is “inactive”.

`CCN1/C(=C/C=C/C=C/c2sc3ccccc3[n+]2CC)Sc2ccccc21`: in assay [4], the Potency is 11.2 µM (active).

On to `O=C(OC[C@H]1O[C@@H](OC(=O)c2cc(O)c(O)c(OC(=O)c3cc(O)c(O)c(O)c3)c2)[C@H](OC(=O)c2cc(O)c(O)c(OC(=O)c3cc(O)c(O)c(O)c3)c2)[C@@H](OC(=O)c2cc(O)c(O)c(OC(=O)c3cc(O)c(O)c(O)c3)c2)[C@@H]1OC(=O)c1cc(O)c(O)c(OC(=O)c2cc(O)c(O)c(O)c2)c1)c1cc(O)c(O)c(OC(=O)c2cc(O)c(O)c(O)c2)c1`, for which the Potency entry in [2] was “inactive”.

`C[C@](C#N)(COc1cc(C#N)ccc1C(F)(F)F)NC(=O)c1ccc(SC(F)(F)F)cc1`: the Potency result in [2] is “inactive”.

For `O=C1NC(=O)c2cc(Nc3ccc(F)cc3)c(Nc3ccc(F)cc3)cc21`, the Potency in assay [6] was 11.2 µM (active).

In the case of `CC[C@@H](C(=O)O)[C@@H]1O[C@@H]([C@@H](C)[C@H](O)[C@H](C)C(=O)[C@H](CC)[C@H]2O[C@]3(C=C[C@@H](O)[C@]4(CC[C@@](C)([C@H]5CC[C@](O)(CC)[C@H](C)O5)O4)O3)[C@H](C)C[C@@H]2C)[C@@H](C)C[C@@H]1C`, the Potency was 0.316 µM (active) in assay [7], 0.355 µM (active) in assay [4] and 0.708 µM (active) in assay [3]. Further, the Potency result in assay [2] is “inactive”.

For the compound `CCCCC(=O)OCC(=O)[C@]1(O)Cc2c(O)c3c(c(O)c2[C@@H](O[C@H]2C[C@H](NC(=O)C(F)(F)F)[C@H](O)[C@H](C)O2)C1)C(=O)c1c(OC)cccc1C3=O`, the Potency in assay [7] was 7.08 µM (active); in [4], 14.1 µM (active); in assay [8], 0.857 µM (active); in [3] it was 1 µM (active); in assay [9] it was 0.961 µM (active). Moreover, the Potency result in assay [2] and in assay [5] was “inactive” in each case. Also, in [3], the activity change, negative = inhibition is -97.5%.

Regarding `CCCN1C[C@@H](NS(=O)(=O)N(CC)CC)C[C@@H]2Cc3c(O)cccc3C[C@H]21`, in assay [2], the Potency result was “inactive”.

As to `Clc1cc(Cl)c(OCC#CI)cc1Cl`, in assay [4], the Potency result was “inactive”.

With `CCC(C)CNCC(=O)N1CCc2sccc2C1COc1cccc(C)c1` (stereo not given), the Potency entry in assay [6] was “inactive”.

As for `COc1ccc2c(c1)N(C[C@H](C)CN(C)C)c1ccccc1S2`, the Potency result in assay [2], in assay [6] and in assay [5] was “inactive” in each case. Further, the Potency in [10] was 10 µM (active); in assay [3], 11.2 µM (active).

For the compound `COc1cc([C@@H]2c3cc4c(cc3[C@@H](O[C@@H]3O[C@@H]5CO[C@@H](C)O[C@H]5[C@H](O)[C@H]3O)[C@H]3COC(=O)[C@H]23)OCO4)cc(OC)c1OP(=O)(O)O`, the Potency result in assay [1] and in assay [5] was “inactive” each time. Moreover, the Potency is 0.541 µM (active) in assay [8], 3.55 µM (active) in [3] and 0.482 µM (active) in [9].

`COc1cc2[nH]c(C)c(CCN3CCN(c4ccccc4)CC3)c2cc1OC`: the Potency result in assay [1] and in [2] was “inactive” in each case. Moreover, the activity change, negative = inhibition in [3] was -39.8%.

As to `Cc1nc(C)c(CN2CCN(C(c3ccc(F)cc3)c3ccc(F)cc3)CC2)nc1C`, the Potency result in assay [6] and in assay [5] was “inactive” throughout.

`COCCNCc1ccc(-c2cc3nccc(Oc4ccc(NC(=O)C5(C(=O)Nc6ccc(F)cc6)CC5)cc4F)c3s2)nc1`: the Potency in assay [6] is 5.01 µM (active). In addition, the Potency result in assay [5] is “inactive”. The activity change, negative = inhibition in assay [3] was -25.9%.

As for `COc1cc(NC(=O)Nc2cccc(CNC(=O)O[C@H]3CCOC3)c2)ccc1-c1cnco1`, the Potency result in [6] and in assay [10] was “inactive” throughout.

As to `Cc1cnc(NC(=O)c2cc(S(=O)(=O)N(C)C)ccc2N2CCCC2)s1`, the Potency entry in assay [6] is “inactive”. Besides, the Potency in [10] is 2.82 µM (active).

Regarding `Cc1ncc(NC(=O)c2ccc(CN3CCN(C)CC3)c(C(F)(F)F)c2)cc1Nc1nccc(-c2cccnc2)n1`, the Potency entry in assay [6] and in assay [5] was “inactive” in each case. In addition, the Potency in assay [10] is 10 µM (active).

Consider `CN(C)CCN(Cc1ccc(-c2ccc(CNCCc3ccccc3)cc2)cc1)C(=O)CCC1CCCC1`, for which the Potency in assay [6] was 3.98 µM (active). The Potency entry in assay [10] is “inactive”.

For `CN(C)CCN(Cc1ccccc1)C(=O)c1cc(-c2ccc(F)cc2)n2nc(C(C)(C)C)cc2n1`, the Potency entry in [6] and in assay [10] was “inactive” throughout.

Take `CC(=O)c1c(OCCN2CCCCC2)c(OCCC(C)c2ccc(F)cc2)c2oc(C)nc2c1C` (stereo not given): the Potency entry in assay [6] is “inactive”. Moreover, in assay [10], the Potency is 10 µM (active).

Take `COc1ccc(NS(=O)(=O)c2sc3ccc(Cl)cc3c2C)cc1N1CCNCC1`: the Potency result in assay [6] is “inactive”. Also, in [10], the Potency was 10 µM (active).

Take `CC1OC2OC3C(OCC(O)C3O)OC(=O)C34CCC(C)(C)CC3C3=CCC5C6(C)CC(O)C(OC7OC(CO)C(O)C(O)C7OC7OCC(OC(=O)CC(C)(O)CC(=O)OC1C(OC1OCC(O)C(O)C1O)C2O)C(O)C7O)C(C)(CO)C6CCC5(C)C3(C)CC4O` (stereo not given): the Potency in [6] was 1.56 µM (active). For the same compound, in assay [10], the Potency result was “inactive”.
